# Records with an inconclusive call do not appear. Where a call stands in place of a potency, no number is given. Active and inactive are the calls of the source. Calls come from the whole dose curve; as a rule, active = well fitted activation curve with a large enough effect in the signal ratio in the repeat runs (not every such curve was filed as active); inconclusive = weak or mixed curves, or effect the other way; inactive = no such curve, though single readings can be large or run the other way; the % refers to the signal ratio.
# Assay: qHTS assay for small molecule agonists of the antioxidant response element (ARE) signaling pathway (AID 743202)
# Details: HepG2 ARE-bla reporter, beta-lactamase FRET, 16 h; series mostly up to 73.3 µM
# From the text: U.S. Tox21 Program National Center for Advancing Translational Sciences [NCATS] NIH Chemical Genomics Center [NCGC] U.S. Environmental Protection Agency [EPA] National Institutes of Environmental Health Sciences [NIEHS] National Toxicology Program [NTP] U.S. Food and Drug Administration [FDA] Tox21 Assay Overview: Oxidative stress has been implicated in the pathogenesis of a variety of diseases ranging from cancer to neurodegeneration. The antioxidant response element (ARE) signaling pathway plays an important role in the amelioration of oxidative stress. The CellSensor ARE-bla HepG2 cell line (Invitrogen) can be used for analyzing the Nrf2/antioxidant response signaling pathway. Nrf2 (NF-E2-related factor 2) and Nrf1 are transcription factors that bind to AREs and activate these genes. The CellSensor ARE-bla Hep G2 cell line contains a beta-lactamase reporter gene under control of the Antioxidant Response Element (ARE) stably integrated into HepG2 cells. The activation of the report gene under culture conditions can be detected by fluorescence intensity. This cell line has been used to screen the Tox21 10K compound library to identify agonists that induce oxidative stress.
# Tox21 Assay Protocol Summary: The ARE-bla cells were dispensed at 2,000 cells/5 ul/well in 1536-well black wall/clear bottom plates using a Multidrop dispenser. After the assay plates were incubated at a 37 C/5% CO2 incubator for 5 hours, 23 nL of compounds dissolved in DMSO, positive controls or DMSO only was transferred to the assay plate by a pin tool. The plates were incubated at 37 C for 16 hours. After 1 uL of LiveBLAzer B/G FRET substrate was added using a Flying Reagent Dispenser, the plates were incubated at room temperature for 2 hours, and fluorescence intensity was measured by an Envision plate reader.
# Potency is the fitted concentration of half-maximal effect.
row,SMILES,Potency
1,O=C1OC(=O)C2C1C1(Cl)C(Cl)=C(Cl)C2(Cl)C1(Cl)Cl (stereo not given),inactive
2,C=CC1CC=CCC1 (stereo not given),inactive
3,CCOP(=S)(OCC)Oc1cc(-c2ccccc2)on1,inactive
4,Cc1ncc(CNC(=O)N(CCCl)N=O)c(N)n1,inactive
5,CCOC(=O)CP(=O)(OCC)OCC,inactive
6,Nc1ccccc1Cl,inactive
7,C[C@@H]1CN(C2CCC(C#N)(c3ccc(F)cc3)CC2)CC[C@]1(C(=O)O)c1ccccc1 (stereo not given in full),inactive
8,C[N+](C)=CCl,inactive
9,CCCCCCI,inactive
10,O=[N+]([O-])c1cccc2c([N+](=O)[O-])cccc12,3.88 µM (active)
11,COc1cc(OC)nc(NC(=O)NS(=O)(=O)c2ncccc2OCC(F)(F)F)n1,inactive
12,NC(=O)O,inactive
13,CCOC(=O)NC(=S)Nc1ccccc1NC(=S)NC(=O)OCC,inactive
14,N#Cc1c(Cl)cccc1Cl,inactive
15,N#CC(Cl)(Cl)Cl,inactive
16,CCCCc1c(C)nc(NCC)[nH]c1=O,inactive
17,CSc1ccc(C(=O)C(C)(C)N2CCOCC2)cc1,inactive
18,CC(=O)C(Cl)Cl,inactive
19,CC(=O)Nc1cc([As](=O)(O)O)ccc1O,inactive
20,CN1CCN(C(=O)O[C@H]2c3nccnc3C(=O)N2c2ccc(Cl)cn2)CC1,inactive

row,SMILES,Potency
1,N#CC(CCc1ccc(Cl)cc1)(Cn1cncn1)c1ccccc1 (stereo not given),inactive
2,CCOP(=O)(OCC)OP(=O)(OCC)OCC,inactive
3,COc1cc(OC)nc(Oc2cccc(Oc3nc(OC)cc(OC)n3)c2C(=O)O)n1,inactive
4,COCC(=O)N(c1c(C)cccc1C)N1CCOC1=O,inactive
5,C=C(C)CN(CC)c1c([N+](=O)[O-])cc(C(F)(F)F)cc1[N+](=O)[O-],inactive
6,CN/C(=N\[N+](=O)[O-])NCC1CCOC1 (stereo not given),inactive
7,ClCCOCOCCCl,inactive
8,CCOC(=O)C1(c2ccccc2)CCN(CCc2ccc(N)cc2)CC1,inactive
9,N#CCCC#N,inactive
10,CCNc1nc(NC(C)C)nc(OC)n1,inactive
11,O=C(CCN1CC1)OCC(CO)(COC(=O)CCN1CC1)COC(=O)CCN1CC1,inactive
12,Nc1cc2c3c(c1)C(c1ccccc1)=N[C@@H](NC(=O)c1cccnc1)C(=O)N3CC2,inactive
13,CC(C)[N+](=O)[O-],inactive
14,CCS(=O)(=O)CCSP(=O)(OC)OC,8.63 µM (active)
15,COP(N)(=S)Oc1ccccc1C(=O)OC(C)C (stereo not given),inactive
16,CC(C)CC#N,inactive
17,CC(N)=S,inactive
18,CCC(C)n1c(=O)[nH]c(C)c(Br)c1=O (stereo not given),inactive
19,O=CNC(N1CCN(C(NC=O)C(Cl)(Cl)Cl)CC1)C(Cl)(Cl)Cl (stereo not given),inactive
20,CNC(=O)Oc1ccccc1C1OCCO1,inactive
